Measured values from PubChem BioAssay (EPA / NIEHS).
A structure can be active in one record and inactive in another. Activity calls are given as the source filed them. How the source made its calls: active means hit-call score of the fitted dose curve at least 0.9, where 1 is the maximum; inactive means score below 0.9.

Key:
[1] = biological target: Transcription factor E2F1 (Homo sapiens) (UniProt Q01094); assay: ATG_E2F_CIS: Attagene CIS-FACTORIAL HepG2 Assay for human E2F Transcription Factor 1 (AID 2282935); details: HepG2 Attagene cis-reporter, E2F reporter RNA transcripts; actives raise or lower the signal
Summary of the method: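 Measures reporter transcript levels via RT-PCR with capillary electrophoresis detection in HepG2 cells harboring cis-regulated reporter units; 24 h post-dose; bidirectional curve fitting with DMSO as baseline.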

[2] = ATG_E_Box_CIS: Attagene CIS-FACTORIAL HepG2 Assay for human Enhancer Box (E-box) (AID 2282936); details: HepG2 E-box cis-reporter transcription, actives raise or lower the signal
Summary of the method: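 First, HepG2 cells receive multiple cis-regulated reporter constructs by transient transfection. Next, chemicals are applied for 24 h. Finally, reporter mRNA is quantified via RT-PCR and capillary electrophoresis, with DMSO as baseline.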

[3] = ATG_M_61_CIS: Attagene CIS-FACTORIAL HepG2 Assay for M61 Transcription Factor (Internal Marker) (AID 2282937); details: HepG2 Attagene CIS-FACTORIAL M61 internal marker reporter; actives raise or lower the signal
Summary of the method: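 Background-control endpoint: HepG2 cells with cis-regulated reporter constructs, 24 h exposure, reporter mRNA detected via fluorescent primer extension and capillary electrophoresis; values from bidirectional fitting with DMSO baseline.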

[4] = ATG_EGR_CIS: Attagene CIS-FACTORIAL HepG2 Assay for human Early Growth Response 1 (EGR1) (AID 2282938); details: HepG2 Attagene CIS-FACTORIAL EGR reporter mRNA; actives raise or lower the signal
Summary of the method: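 Endpoint derived by bidirectional fitting versus DMSO vehicle. Method: cis-promoter reporter units transfected into HepG2, 24 h dosing, RNA isolation, RT-PCR with 6-FAM primer extension and HpaI digestion, then capillary electrophoresis fluorescence detection.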

[5] = ATG_M_19_CIS: Attagene CIS-FACTORIAL HepG2 Assay for M19 Transcription Factor (Internal Marker) (AID 2282939); details: HepG2 Attagene CIS-FACTORIAL M19 internal marker reporter; actives raise or lower the signal
Summary of the method: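 HepG2 cells transiently transfected with cis-regulated multiple reporter transcription units were dosed for 24 h; reporter mRNA was quantified by RT-PCR, 6-FAM primer-extension labelling, HpaI digestion and capillary electrophoresis, with bidirectional fitting against DMSO baseline.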

[6] = ATG_ERE_CIS: Attagene CIS-FACTORIAL HepG2 Assay for Estrogen Response Element (ERE) (AID 2282940); details: HepG2 ERE cis-reporter, Attagene RNA transcript; actives raise or lower the signal
Summary of the method: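 HepG2 cells transiently transfected with cis-promoter-driven multiplexed reporter transcription units report endogenous TF activity. After 24 h compound exposure, reporter mRNA is quantified by RT-PCR with capillary electrophoresis fluorescence; bidirectional fitting versus DMSO baseline.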

[7] = ATG_Ets_CIS: Attagene CIS-FACTORIAL HepG2 Assay for human Erythroblast Transformation Specific (ETS) (AID 2282941); details: HepG2 ETS cis-reporter transcription, actives raise or lower the signal
Summary of the method: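 HepG2 cells transiently transfected with cis-promoter reporter transcription units were dosed for 24 h; reporter mRNA was measured by RT-PCR, 6-FAM primer extension, HpaI digestion and capillary electrophoresis, with bidirectional fitting against DMSO baseline.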

[8] = biological target: Hepatocyte nuclear factor 3-beta (Homo sapiens) (UniProt Q9Y261); assay: ATG_FoxA2_CIS: Attagene CIS-FACTORIAL HepG2 Assay for human Forkhead box A2 (FOXA2) (AID 2282942); details: HepG2 cis-reporter transcription factor activity, 24 h; actives raise or lower the signal
Summary of the method: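 Measured: reporter mRNA induction or loss in HepG2 transiently carrying multiple cis-regulated reporter units, 24 h after dosing. Quantified by RT-PCR plus capillary electrophoresis, normalised to DMSO.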

[9] = ATG_FoxO_CIS: Attagene CIS-FACTORIAL HepG2 Assay for human Forkhead box O (FoxO) (AID 2282943); details: HepG2 Attagene cis-reporter, FoxO element, mRNA; actives raise or lower the signal
Summary of the method: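 Read-out: fluorescence of 6-FAM-labelled reporter cDNA fragments resolved by capillary electrophoresis. Transiently transfected HepG2 cells were dosed for 24 h; activity fitted in both directions relative to DMSO controls.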

[10] = ATG_GATA_CIS: Attagene CIS-FACTORIAL HepG2 Assay for human GATA Binding Protein (AID 2282944); details: HepG2 GATA cis-element reporter, Attagene multiplex mRNA; actives raise or lower the signal
Summary of the method: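 HepG2 cells transiently transfected with multiplexed cis-element reporter units reflecting endogenous transcription factor activity; reporter mRNA measured after 24 h dosing by RT-PCR, 6-FAM labeling, HpaI digestion and capillary electrophoresis. Bidirectional fitting versus DMSO baseline.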

Measured: AC50

Hepatocyte nuclear factor 3-beta (Homo sapiens), sequence (Q9Y261 whole entry, looked up): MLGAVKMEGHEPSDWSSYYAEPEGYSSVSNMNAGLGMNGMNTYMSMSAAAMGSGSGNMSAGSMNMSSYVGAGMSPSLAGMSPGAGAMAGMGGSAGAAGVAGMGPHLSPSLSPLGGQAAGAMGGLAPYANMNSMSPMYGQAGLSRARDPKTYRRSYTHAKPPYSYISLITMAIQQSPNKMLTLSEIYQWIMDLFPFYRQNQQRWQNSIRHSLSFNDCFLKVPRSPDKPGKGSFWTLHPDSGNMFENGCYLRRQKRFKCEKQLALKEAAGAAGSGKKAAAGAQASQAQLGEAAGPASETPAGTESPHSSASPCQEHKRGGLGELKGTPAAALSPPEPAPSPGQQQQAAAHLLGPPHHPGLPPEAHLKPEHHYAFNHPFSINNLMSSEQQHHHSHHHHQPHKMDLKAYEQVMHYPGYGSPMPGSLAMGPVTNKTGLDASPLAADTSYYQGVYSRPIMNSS
Transcription factor E2F1 (Homo sapiens), sequence (Q01094 whole entry, looked up): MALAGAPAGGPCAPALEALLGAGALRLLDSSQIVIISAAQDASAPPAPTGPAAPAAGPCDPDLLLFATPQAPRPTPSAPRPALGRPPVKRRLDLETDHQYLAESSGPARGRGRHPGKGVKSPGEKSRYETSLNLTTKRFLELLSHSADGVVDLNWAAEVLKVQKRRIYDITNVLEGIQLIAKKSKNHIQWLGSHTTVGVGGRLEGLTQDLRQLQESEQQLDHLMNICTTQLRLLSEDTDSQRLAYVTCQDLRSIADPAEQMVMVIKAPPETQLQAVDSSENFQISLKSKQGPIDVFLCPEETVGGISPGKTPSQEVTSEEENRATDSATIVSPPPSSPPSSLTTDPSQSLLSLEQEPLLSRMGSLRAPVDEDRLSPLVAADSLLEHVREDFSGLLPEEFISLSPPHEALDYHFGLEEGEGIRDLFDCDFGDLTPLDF

OCCCC(F)(F)C(F)(F)C(F)(F)F
inactive: all assays above

O=C(O)C(F)(F)C(F)(F)C(F)(F)C(F)(F)C(F)(F)C(F)(F)C(F)(F)C(F)(F)C(F)(F)C(F)F
active: [6] 26.3 µM
inactive: all other assays above

FC(F)(F)C(F)(F)C(F)(F)C(F)(F)C(F)(F)C(F)(F)C(F)(F)C(F)(F)F
inactive: all assays above

OC[C@@H](O)[C@@H](O)[C@H](O)[C@@H](O)CO
inactive: [1] | [2] | [3] | [4] | [5] | [6] | [7] | [8] | [9] | [10]
active: [6] 30.6 µM

Nc1ccc([N+](=O)[O-])cc1O
inactive: all assays above

COC(=O)C1CCC(C(=O)OC)CC1 (stereo not given)
inactive: [1] | [2] | [3] | [4] | [5] | [6] | [7] | [8] | [9] | [10]
active: [6] 20.5 µM

CCCCC(CC)COP(=O)(O)OCC(CC)CCCC (stereo not given)
inactive: all assays above

C1COCCN1
inactive: all assays above

CCc1c(Br)c(Br)c(Br)c(Br)c1Br
inactive: all assays above

Cc1ccc(S(=O)(=O)OCC(F)(F)C(F)(F)C(F)(F)C(F)(F)C(F)(F)C(F)F)cc1
inactive: all assays above

O=C(CC(=O)C(F)(F)C(F)(F)F)C(F)(F)F
inactive: all assays above

C=C(C)C(=O)OCC(F)(F)C(F)(F)C(F)(F)F
active: [6] 30.8 µM
inactive: [1] | [2] | [3] | [4] | [5] | [6] | [7] | [8] | [9] | [10]

FC(F)(F)C(F)(F)CNCC(F)(F)C(F)(F)F
inactive: all assays above

CCCCCC=O
inactive: all assays above

C=CC/C=C/C/C=C/C/C=C/C
inactive: all assays above

C=C(C)C(=O)OCC(F)(F)C(F)(F)C(F)(F)C(F)(F)C(F)(F)C(F)(F)C(F)(F)F
active: [6] 16.2 µM
inactive: all other assays above

CCc1ccc(C(c2ccc(CC)cc2)C(Cl)Cl)cc1
active: [6] 40.1 µM
inactive: all other assays above

CS(C)(=O)=O
inactive: all assays above

OCCCC(F)(F)C(F)(F)C(F)(F)C(F)(F)C(F)(F)C(F)(F)C(F)(F)F
inactive: [1] | [2] | [3] | [4] | [5] | [6] | [7] | [8] | [9] | [10]
active: [2] 72.9 µM | [4] 80.6 µM | [5] 264 µM | [6] 19.9 µM | [7] 50 µM | [9] 65.3 µM | [10] 78.9 µM
